Source: paper PMC7826789 (International Journal of Molecular Sciences, 2021)

Experiments:
Conditions in all cases: Compound Concentration (nM):1000
PLK3 = tested on: PLK3
PLK4 = tested on: PLK4
PRKCD = tested on: PRKCD
PRKCE = tested on: PRKCE
PRKCH = tested on: PRKCH
PRKCI = tested on: PRKCI
PRKCQ = tested on: PRKCQ
PRKD1 = tested on: PRKD1
PRKD2 = tested on: PRKD2
PRKD3 = tested on: PRKD3
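Further: KINOMEscan scanMAX binding as percent activity remaining versus control; lower means stronger binding.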

Nc1ncnc2occ(-c3ccc(NC(=O)Nc4cc(C(F)(F)F)ccc4F)cc3)c12 [GW770249X]
Percent Control (PLK3): 16%
Percent Control (PLK4): 80%
Percent Control (PRKCD): 76%
Percent Control (PRKCE): 94%
Percent Control (PRKCH): 100%
Percent Control (PRKCI): 100%
Percent Control (PRKCQ): 100%
Percent Control (PRKD1): 100%
Percent Control (PRKD2): 100%
Percent Control (PRKD3): 85%

COc1cc(C=NNc2ncnc3c2cnn3-c2ccccc2)ccc1O [GW513184X]
Percent Control (PLK3): 71%
Percent Control (PLK4): 77%
Percent Control (PRKCD): 100%
Percent Control (PRKCE): 88%
Percent Control (PRKCH): 100%
Percent Control (PRKCI): 100%
Percent Control (PRKCQ): 86%
Percent Control (PRKD1): 100%
Percent Control (PRKD2): 100%
Percent Control (PRKD3): 100%

COc1cccc(-n2ncc3c(N/N=C/c4ccncc4)ncnc32)c1 [GW784752X]
Percent Control (PLK3): 88%
Percent Control (PLK4): 84%
Percent Control (PRKCD): 100%
Percent Control (PRKCE): 100%
Percent Control (PRKCH): 99%
Percent Control (PRKCI): 72%
Percent Control (PRKCQ): 100%
Percent Control (PRKD1): 100%
Percent Control (PRKD2): 100%
Percent Control (PRKD3): 91%

CCc1ccc(Oc2nccc(-c3c(-c4ccc(F)cc4)ncn3C3CCNCC3)n2)cc1 [SB-242719]
Percent Control (PLK3): 83%
Percent Control (PLK4): 79%
Percent Control (PRKCD): 100%
Percent Control (PRKCE): 95%
Percent Control (PRKCH): 100%
Percent Control (PRKCI): 95%
Percent Control (PRKCQ): 84%
Percent Control (PRKD1): 95%
Percent Control (PRKD2): 85%
Percent Control (PRKD3): 70%

COc1cc2ncnc(Nc3ccc4c(cnn4Cc4ccccc4)c3)c2cc1OC.Cl [GW282449A]
Percent Control (PLK3): 100%
Percent Control (PLK4): 100%
Percent Control (PRKCD): 100%
Percent Control (PRKCE): 64%
Percent Control (PRKCH): 100%
Percent Control (PRKCI): 100%
Percent Control (PRKCQ): 100%
Percent Control (PRKD1): 100%
Percent Control (PRKD2): 100%
Percent Control (PRKD3): 98%

CC(C)COC(=O)c1ccc2c(c1)/C(=C/Nc1ccc(S(N)(=O)=O)cc1)C(=O)N2 [GW416981X]
Percent Control (PLK3): 83%
Percent Control (PLK4): 64%
Percent Control (PRKCD): 100%
Percent Control (PRKCE): 100%
Percent Control (PRKCH): 100%
Percent Control (PRKCI): 100%
Percent Control (PRKCQ): 100%
Percent Control (PRKD1): 100%
Percent Control (PRKD2): 100%
Percent Control (PRKD3): 61%

O=C(Nc1n[nH]c2nc(-c3ccc(O)cc3)c(Br)cc12)C1CC1 [SB-725317]
Percent Control (PLK3): 88%
Percent Control (PLK4): 82%
Percent Control (PRKCD): 45%
Percent Control (PRKCE): 46%
Percent Control (PRKCH): 78%
Percent Control (PRKCI): 90%
Percent Control (PRKCQ): 58%
Percent Control (PRKD1): 100%
Percent Control (PRKD2): 100%
Percent Control (PRKD3): 99%

NS(=O)(=O)c1ccc(N/N=C2\C(=O)Nc3ccc(Cl)cc32)cc1 [GW280670X]
Percent Control (PLK3): 95%
Percent Control (PLK4): 89%
Percent Control (PRKCD): 99%
Percent Control (PRKCE): 100%
Percent Control (PRKCH): 100%
Percent Control (PRKCI): 100%
Percent Control (PRKCQ): 100%
Percent Control (PRKD1): 100%
Percent Control (PRKD2): 100%
Percent Control (PRKD3): 100%

CCn1c(-c2nonc2N)nc2c(C#CC(C)(C)O)nc(OCCNC)cc21.Cl [GSK949675]
Percent Control (PLK3): 100%
Percent Control (PLK4): 90%
Percent Control (PRKCD): 40%
Percent Control (PRKCE): 0%
Percent Control (PRKCH): 15%
Percent Control (PRKCI): 61%
Percent Control (PRKCQ): 3.3%
Percent Control (PRKD1): 95%
Percent Control (PRKD2): 100%
Percent Control (PRKD3): 88%

Cc1cc(O)cc(C)c1/C=C/c1cncc(C(N)=O)c1 [GW435821X]
Percent Control (PLK3): 90%
Percent Control (PLK4): 85%
Percent Control (PRKCD): 87%
Percent Control (PRKCE): 93%
Percent Control (PRKCH): 100%
Percent Control (PRKCI): 100%
Percent Control (PRKCQ): 90%
Percent Control (PRKD1): 100%
Percent Control (PRKD2): 100%
Percent Control (PRKD3): 79%

C[C@@H](Oc1cc(-n2cnc3ccc(OC4CCN(C)CC4)cc32)sc1C(N)=O)c1ccccc1Cl [GSK579289A]
Percent Control (PLK3): 19%
Percent Control (PLK4): 78%
Percent Control (PRKCD): 66%
Percent Control (PRKCE): 100%
Percent Control (PRKCH): 100%
Percent Control (PRKCI): 43%
Percent Control (PRKCQ): 58%
Percent Control (PRKD1): 100%
Percent Control (PRKD2): 84%
Percent Control (PRKD3): 70%

C/C(Nc1ccc(S(N)(=O)=O)cc1)=C1/C(=O)Nc2ccccc21 [GW335962X]
Percent Control (PLK3): 83%
Percent Control (PLK4): 74%
Percent Control (PRKCD): 95%
Percent Control (PRKCE): 96%
Percent Control (PRKCH): 100%
Percent Control (PRKCI): 100%
Percent Control (PRKCQ): 81%
Percent Control (PRKD1): 100%
Percent Control (PRKD2): 100%
Percent Control (PRKD3): 86%

COc1cc(C)c(N(C)C(=O)CN(C)C)cc1Nc1nc(Nc2cccc(F)c2C(N)=O)c2cc[nH]c2n1 [GSK2219385]
Percent Control (PLK3): 94%
Percent Control (PLK4): 84%
Percent Control (PRKCD): 100%
Percent Control (PRKCE): 100%
Percent Control (PRKCH): 100%
Percent Control (PRKCI): 82%
Percent Control (PRKCQ): 92%
Percent Control (PRKD1): 100%
Percent Control (PRKD2): 89%
Percent Control (PRKD3): 88%

CN(C)CCNC(=O)Nc1ccc(N(C)c2ccnc(Nc3ccc(CS(C)(=O)=O)cc3)n2)cc1.Cl [GW830900A]
Percent Control (PLK3): 90%
Percent Control (PLK4): 24%
Percent Control (PRKCD): 100%
Percent Control (PRKCE): 100%
Percent Control (PRKCH): 100%
Percent Control (PRKCI): 85%
Percent Control (PRKCQ): 100%
Percent Control (PRKD1): 100%
Percent Control (PRKD2): 100%
Percent Control (PRKD3): 100%

Cl.O=C(Nc1ccc(Oc2ccc3[nH]c(NC(=O)c4ccco4)nc3c2)cc1)Nc1cc(C(F)(F)F)ccc1F [GW683134A]
Percent Control (PLK3): 86%
Percent Control (PLK4): 100%
Percent Control (PRKCD): 99%
Percent Control (PRKCE): 100%
Percent Control (PRKCH): 92%
Percent Control (PRKCI): 100%
Percent Control (PRKCQ): 100%
Percent Control (PRKD1): 68%
Percent Control (PRKD2): 100%
Percent Control (PRKD3): 82%
